{"source": "PubChem BioAssay (NCATS)", "note": "Inconclusive results are not listed. Unmarked numbers belong to inactive results. Activity calls are given as the source filed them. The call rests on the fitted dose curve; in most records, active means well fitted cell-killing curve with a large enough effect; inconclusive means small, poorly fitted or top-dose-only effect, or effect the other way; inactive means flat fitted curve, though single readings scatter. On the % scale 0 is the no-effect control and ±100 the full control effect; potency means the concentration at half of the fitted maximal effect.", "data": [{"tested_on": "Tov-21-G", "test": "Primary qHTS to identify gynecologic anti-cancer compounds using libraries of approved drugs and bioactive compounds (AID 1345084); further: nearly all actives have a fitted effect of over 55% in size", "settings": "Gynecologic cancer cell panel viability, ATPlite luminescence, 48 h; series mostly up to 57.5 µM; activity change, negative = cytotoxicity: at the top concentration", "procedure,_shortened": "(§1)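 Cytotoxicity screen measuring ATP content by luciferase luminescence. Each compound is applied at five concentrations for 48 h at 37 C with 5% CO2.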", "values": [{"smiles": "CCOc1nc2cccc(C(=O)O)c2n1Cc1ccc(-c2ccccc2-c2nn[nH]n2)cc1", "Potency": "inactive"}, {"smiles": "O=c1cc[nH]c(=O)[nH]1", "activity change, negative = cytotoxicity": "8.01%"}, {"smiles": "CN1[C@@H]2CC(OC(=O)[C@H](CO)c3ccccc3)C[C@H]1[C@@H]1O[C@@H]12", "note": "(stereo partly specified)", "activity change, negative = cytotoxicity": "3.88%"}, {"smiles": "CCn1cc(C(=O)O)c(=O)c2cnc(N3CCNCC3)nc21", "activity change, negative = cytotoxicity": "4.16%"}, {"smiles": "CC(C)(C)NCC(O)COc1ccc(NC(=O)NC2CCCCC2)cc1", "note": "(stereo unspecified)", "activity change, negative = cytotoxicity": "-2.06%"}, {"smiles": "CC(C)c1c(C(=O)Nc2ccccc2)c(-c2ccccc2)c(-c2ccc(F)cc2)n1CC[C@@H](O)C[C@@H](O)CC(=O)O", "Potency": "inactive"}, {"smiles": "CN1CCN(C2Cc3ccccc3Sc3ccc(Cl)cc32)CC1", "note": "(stereo unspecified)", "activity change, negative = cytotoxicity": "-1.85%"}, {"smiles": "CCN(CC)CCSC(=O)C(c1ccccc1)c1ccccc1", "activity change, negative = cytotoxicity": "-1.58%"}, {"smiles": "Cc1c(Cl)cccc1Nc1ccccc1C(=O)O", "activity change, negative = cytotoxicity": "-4.03%"}, {"smiles": "CC[C@H]1CN2CCc3cc(OC)c(OC)cc3[C@@H]2C[C@@H]1C[C@H]1NCCc2cc(OC)c(OC)cc21", "Potency": "3.55 µM (active)"}, {"smiles": "[O-][n+]1cccc(CO)c1", "activity change, negative = cytotoxicity": "5.68%"}, {"smiles": "NCC(=O)CCC(=O)O", "activity change, negative = cytotoxicity": "-0.0946%"}, {"smiles": "CC(=O)OCC(=O)[C@@]1(O)CC[C@H]2[C@@H]3CCC4=CC(=O)CC[C@]4(C)[C@H]3C(=O)C[C@@]21C", "activity change, negative = cytotoxicity": "-5.37%"}, {"smiles": "CC(C)(C(=O)O)c1ccc(C(O)CCCN2CCC(C(O)(c3ccccc3)c3ccccc3)CC2)cc1", "note": "(stereo unspecified)", "Potency": "inactive"}, {"smiles": "CCCCN(CCCC)CC(O)c1cc(Cl)cc2c1-c1ccc(Cl)cc1/C2=C/c1ccc(Cl)cc1", "note": "(stereo unspecified)", "activity change, negative = cytotoxicity": "20.7%"}, {"smiles": "Oc1cn2c(n1)Nc1ccc(Cl)c(Cl)c1C2", "activity change, negative = cytotoxicity": "0.0755% [at 25.3 µM]"}, {"smiles": "CCCc1c(OCCCCc2nn[nH]n2)ccc(C(C)=O)c1O", "activity change, negative = cytotoxicity": "1.36%"}, {"smiles": "[Cl][In]([Cl])[Cl]", "activity change, negative = cytotoxicity": "-23.6% [at 116 µM]"}, {"smiles": "OCc1cc(C(O)CNCCCCCCOCCCCc2ccccc2)ccc1O", "note": "(stereo unspecified)", "activity change, negative = cytotoxicity": "-6.08%"}, {"smiles": "CN1CCC[C@@H]1Cc1c[nH]c2ccc(CCS(=O)(=O)c3ccccc3)cc12", "Potency": "inactive"}, {"smiles": "CSc1ccc2c(c1)C(N1CCN(C)CC1)Cc1ccccc1S2", "note": "(stereo unspecified)", "activity change, negative = cytotoxicity": "3.23%"}, {"smiles": "O=C(CCCN1CCN(c2ccccn2)CC1)c1ccc(F)cc1", "Potency": "inactive"}, {"smiles": "Cc1cc(C(C#N)c2ccc(Cl)cc2)c(Cl)cc1NC(=O)c1cc(I)cc(I)c1O", "note": "(stereo unspecified)", "Potency": "inactive"}, {"smiles": "CN(C)CCC=C1c2ccccc2CCc2ccccc21", "activity change, negative = cytotoxicity": "8.69%"}, {"smiles": "c1ccc(CN(CC2=NCCN2)c2ccccc2)cc1", "activity change, negative = cytotoxicity": "-0.415%"}]}, {"tested_on": "Tov112D", "test": "Primary qHTS to identify gynecologic anti-cancer compounds using libraries of approved drugs and bioactive compounds (AID 1345084)", "settings": "Gynecologic cancer cell panel viability, ATPlite luminescence, 48 h; series mostly up to 57.5 µM; activity change, negative = cytotoxicity: at the top concentration", "procedure,_shortened": "as §1", "values": [{"smiles": "CCOc1nc2cccc(C(=O)O)c2n1Cc1ccc(-c2ccccc2-c2nn[nH]n2)cc1", "Potency": "inactive"}, {"smiles": "O=c1cc[nH]c(=O)[nH]1", "activity change, negative = cytotoxicity": "-2.59%"}, {"smiles": "NC1[C@H]2CN(c3nc4c(cc3F)c(=O)c(C(=O)O)cn4-c3ccc(F)cc3F)C[C@@H]12", "note": "(stereo partly specified)", "activity change, negative = cytotoxicity": "-21%"}, {"smiles": "CN1[C@@H]2CC(OC(=O)[C@H](CO)c3ccccc3)C[C@H]1[C@@H]1O[C@@H]12", "note": "(stereo partly specified)", "activity change, negative = cytotoxicity": "4.9%"}, {"smiles": "CCn1cc(C(=O)O)c(=O)c2cnc(N3CCNCC3)nc21", "activity change, negative = cytotoxicity": "4.45%"}, {"smiles": "CC(C)(C)NCC(O)COc1ccc(NC(=O)NC2CCCCC2)cc1", "note": "(stereo unspecified)", "activity change, negative = cytotoxicity": "-2.19%"}, {"smiles": "CC(C)c1c(C(=O)Nc2ccccc2)c(-c2ccccc2)c(-c2ccc(F)cc2)n1CC[C@@H](O)C[C@@H](O)CC(=O)O", "activity change, negative = cytotoxicity": "-16.2% [at 25.3 µM]"}, {"smiles": "CN1CCN(C2Cc3ccccc3Sc3ccc(Cl)cc32)CC1", "note": "(stereo unspecified)", "activity change, negative = cytotoxicity": "-13.8%"}, {"smiles": "CCN(CC)CCSC(=O)C(c1ccccc1)c1ccccc1", "activity change, negative = cytotoxicity": "-5.95%"}, {"smiles": "CS(=O)(=O)c1ccc([C@@H](O)[C@@H](CF)NC(=O)C(Cl)Cl)cc1", "Potency": "inactive"}, {"smiles": "Cc1c(Cl)cccc1Nc1ccccc1C(=O)O", "activity change, negative = cytotoxicity": "-2.05%"}, {"smiles": "CC[C@H]1CN2CCc3cc(OC)c(OC)cc3[C@@H]2C[C@@H]1C[C@H]1NCCc2cc(OC)c(OC)cc21", "Potency": "0.355 µM (active)"}, {"smiles": "[O-][n+]1cccc(CO)c1", "activity change, negative = cytotoxicity": "8.91%"}, {"smiles": "NCC(=O)CCC(=O)O", "activity change, negative = cytotoxicity": "6.69%"}, {"smiles": "CCN(CC)CCCC(C)Nc1c2ccc(Cl)cc2nc2ccc(OC)cc12", "note": "(stereo unspecified)", "Potency": "inactive"}, {"smiles": "CC(=O)OCC(=O)[C@@]1(O)CC[C@H]2[C@@H]3CCC4=CC(=O)CC[C@]4(C)[C@H]3C(=O)C[C@@]21C", "activity change, negative = cytotoxicity": "-5.1%"}, {"smiles": "Cc1cc(N)c2ccccc2[n+]1CCCCCCCCCC[n+]1c(C)cc(N)c2ccccc21", "activity change, negative = cytotoxicity": "-0.764%"}, {"smiles": "OCCN1CCN(CCCN2c3ccccc3Sc3ccc(Cl)cc32)CC1", "Potency": "25.1 µM (active)"}, {"smiles": "CC(C)(C(=O)O)c1ccc(C(O)CCCN2CCC(C(O)(c3ccccc3)c3ccccc3)CC2)cc1", "note": "(stereo unspecified)", "Potency": "inactive"}, {"smiles": "CNCCC(Oc1ccc(C(F)(F)F)cc1)c1ccccc1", "note": "(stereo unspecified)", "activity change, negative = cytotoxicity": "-24.8%"}, {"smiles": "CCCCN(CCCC)CC(O)c1cc(Cl)cc2c1-c1ccc(Cl)cc1/C2=C/c1ccc(Cl)cc1", "note": "(stereo unspecified)", "activity change, negative = cytotoxicity": "-3.84%"}, {"smiles": "CSc1ccc2c(c1)N(CCC1CCCCN1C)c1ccccc1S2", "note": "(stereo unspecified)", "Potency": "28.2 µM (active)"}, {"smiles": "CCN(CC)CCNC(=O)c1c(C)[nH]c(/C=C2\\C(=O)Nc3ccc(F)cc32)c1C", "activity change, negative = cytotoxicity": "-12.4%"}, {"smiles": "Oc1cn2c(n1)Nc1ccc(Cl)c(Cl)c1C2", "activity change, negative = cytotoxicity": "4.82% [at 25.3 µM]"}, {"smiles": "CCCc1c(OCCCCc2nn[nH]n2)ccc(C(C)=O)c1O", "activity change, negative = cytotoxicity": "7.6%"}, {"smiles": "[Cl][In]([Cl])[Cl]", "activity change, negative = cytotoxicity": "3.37% [at 116 µM]"}, {"smiles": "OCc1cc(C(O)CNCCCCCCOCCCCc2ccccc2)ccc1O", "note": "(stereo unspecified)", "activity change, negative = cytotoxicity": "-0.637%"}, {"smiles": "CN1CCC[C@@H]1Cc1c[nH]c2ccc(CCS(=O)(=O)c3ccccc3)cc12", "Potency": "inactive"}, {"smiles": "C[C@H]1O[C@@H](n2cc(F)c(=O)[nH]c2=O)[C@H](O)[C@@H]1O", "activity change, negative = cytotoxicity": "-7.54%"}, {"smiles": "CSc1ccc2c(c1)C(N1CCN(C)CC1)Cc1ccccc1S2", "note": "(stereo unspecified)", "activity change, negative = cytotoxicity": "4.24%"}, {"smiles": "O=C(CCCN1CCN(c2ccccn2)CC1)c1ccc(F)cc1", "Potency": "inactive"}, {"smiles": "CC(=O)O[C@@]12CO[C@@H]1C[C@H](O)[C@@]1(C)C(=O)[C@H](O)C3=C(C)[C@@H](OC(=O)[C@H](O)[C@@H](NC(=O)OC(C)(C)C)c4ccccc4)C[C@@](O)([C@@H](OC(=O)c4ccccc4)[C@H]21)C3(C)C", "activity change, negative = cytotoxicity": "-37.1%"}, {"smiles": "Cc1cc(C(C#N)c2ccc(Cl)cc2)c(Cl)cc1NC(=O)c1cc(I)cc(I)c1O", "note": "(stereo unspecified)", "Potency": "inactive"}, {"smiles": "CN(C)CCC=C1c2ccccc2CCc2ccccc21", "activity change, negative = cytotoxicity": "-1.52%"}, {"smiles": "NC(=O)c1ncn([C@@H]2O[C@H](CO)[C@@H](O)[C@H]2O)n1", "activity change, negative = cytotoxicity": "-5.02%"}, {"smiles": "c1ccc(CN(CC2=NCCN2)c2ccccc2)cc1", "activity change, negative = cytotoxicity": "8.94%"}]}]}
